IL1B secr inh – inflammasome signaling inhibition, IL-1 beta readout. 4.7% of 360,000 active. THP-1 LPS/ATP IL-1B secretion, AlphaLISA, 16 h; active compounds read low. AID 743279. activity change, % at 57.5 µM; in the data active means activity change below about -50%; inconclusive means mostly about -30% to -49%
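THP-1 cells pretreated 1 hr with compounds (up to 57.5 uM final), then stimulated with LPS (250 ng/mL final) plus ATP (1.25 mM final); secreted IL-1B measured by AlphaLISA after 16 hr, decreased signal indicating inhibition.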
TDP1 cell CPT – DT40-hTDP1 cell growth loss with CPT | AID 686979 | 12% of 420,000 active | Potency, µM (series often up to 46.2 µM), inactives show top-dose activity change, negative = growth inhibition, hits mostly inhibitors | chicken DT40 Tdp1-/-;hTDP1 cells + 20 nM CPT, ATP luminescence, 48 h; further: potency means the concentration at half of the fitted maximal effect; nearly all actives have a fitted effect of over 55% in size
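Chicken DT40 Tdp1-/- cells complemented with human TDP1, 400 cells/well, exposed to compounds plus 20 nM camptothecin for at least 48 h at 37 C; viability read as ATP content by CellTiter-Glo luminescence.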
TDP1 cell noCPT – qHTS for Inhibitors of human tyrosyl-DNA phosphodiesterase 1 (TDP1): qHTS in cells in absence of CPT; DT40 Tdp1-/- hTDP1 cells, no CPT, ATP luminescence, 48 h; Potency, µM (highest dose often 46.2 µM), for the others: at the top dose activity change, negative = growth inhibition, hits mostly inhibitors; 15% of 420,000 active; AID 686978, 2013; further: potency means the concentration at half of the fitted maximal effect; nearly all actives have a fitted effect of over 55% in size
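Chicken DT40 Tdp1-/- cells stably complemented with human TDP1 were seeded at 400 cells/well with DMSO in place of 20 nM camptothecin. After compound pinning, cells grew at least 48 hr at 37 °C; viability read by CellTiter-Glo luminescence.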
HT1080 IDH1KD tx – kills HT-1080 cells with IDH1 knockdown; AID 686971; HT-1080 IDH1 knockdown viability, ATP luminescence, 48 h; Potency, µM (series often up to 46.1 µM), without a hit: at the highest dose activity, negative = toxicity, most hits filed as cytotoxic; 2% of 360,000 active;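 further: potency means the concentration at half of the fitted maximal effect; 0% = DMSO wells and -100% = cell-free medium wells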
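% activity derives from luminescence (CellTiter-Glo), normalised to DMSO and no-cell wells. HT-1080-IDH1KD cells, 750/well, had 48 h compound exposure at 37 °C.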
HT1080-NT tox – kills 2HG-producing HT-1080-NT fibrosarcoma cells; HT-1080-NT fibrosarcoma viability, CellTiter-Glo ATP luminescence, 48 h; Potency, µM (series often up to 46.1 µM), for inactives: at the top dose activity, negative = less viability, usual class: cytotoxic; 1.6% of 360,000 active;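 further: NT is the 2HG producing partner of a matched IDH1 knockdown line; potency means the concentration at half of the fitted maximal effect; 0% = DMSO-treated cells and -100% = media-only wells without cells; nearly all actives have a fitted effect of over 55% in size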
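Fibrosarcoma NT cells, 750 per well in 5% FBS RPMI, were exposed to compound for 48 hours. Viability: CellTiter-Glo luminescence.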
uPA generation – cell surface uPA generation inhibition; cell surface uPA generation assay, qHTS; Potency, µM (highest dose often 38.3 µM), without a hit: top-dose activity change, negative = inhibition, actives largely listed as inhibitors; 0.31% of 330,000 active; AID 540303; active means well fitted inhibition curve with a large enough effect; inconclusive means small, poorly fitted or top-dose-only effect; inactive means no such curve, though single readings can be large or run the other way; tested in mouse RAW 264.7 cells; further: potency means the concentration at half of the fitted maximal effect; nearly all actives have a fitted effect of over 55% in size
An asterisk follows results filed as active; ? = inconclusive; / = no result given. In the library only some 19% were active in any assay of this set; here they are far more common. Unless noted, the call rests on the fitted dose curve; in most records, active means well fitted curve in the direction sought with a large enough effect; inconclusive means small, poorly fitted or top-dose-only effect, or another doubt; inactive means no such curve, though single readings can be large; an effect the other way counts as inactive or inconclusive. Unless noted, on the % scale 0 is the no-effect control and ±100 the full control effect.

SMILES	IL1B secr inh	TDP1 cell CPT	TDP1 cell noCPT	HT1080 IDH1KD tx	HT1080-NT tox	uPA generation
COc1ccc(CCn2c(=N)c(C(=O)NC3CCCCC3)cc3c(=O)n4ccccc4nc32)cc1	-13	6.5µM*	4.1µM*	6%	-1%	-1%
CCOC(=O)c1ccc(NC(=O)c2c(NCc3sccc3C)sc3c2CCCCC3)cc1	/	12µM*	21µM*	/	/	/
CCC(=O)c1ccc(OCC(=O)OCC(=O)N(CCC#N)c2ccc3c(c2)OCCO3)cc1	17	-9%	-19%	-1%	3%	3%
CC(=O)N1CCN(C(=O)c2[nH]c(C(F)(F)F)nc2-c2ccccc2)CC1	0	-4%	-13%	20%	6%	/
CCC(=O)C1CCCN(C(=O)CCc2nnc(-c3ccc(C(C)=O)s3)o2)C1 (configuration not stated)	8	-13%	14%	2%	5%	-5%
O=C(O)c1ccc(COc2ccc([N+](=O)[O-])cc2)o1	4	15%	-1%	6%	5%	0%
Cc1ccc(C(O)c2ccc(-n3ccnc3)cc2)cc1 (configuration not stated)	-8	?	15µM*	-7%	-2%	11%
Cc1c(C(=O)NCc2cccc(Br)c2)oc2ccc3c(c12)C(=O)CC(C)(C)O3	/	?	15µM*	/	/	/
C=CCN1C(=O)c2ccc(C(=O)N3CCC(C(N)=O)CC3)cc2C1=O	5	16%	4%	-1%	0%	5%
O=C(OCCOc1ccc(F)cc1)c1ccc(S(=O)(=O)N2CCCC2)cc1	-1	-9%	2.3µM*	2%	-6%	-9%
Cc1nc2ccccn2c1C(=O)Nc1ccc(Cl)cc1	13	-23%	?	-16%	-2%	3%
O=C1CCC2CN3CCc4c([nH]c5ccccc45)C3CC2C1 (configuration not stated)	-1	?	21µM*	-15%	-5%	/
Cc1ccccc1S(=O)Cc1ccc(C(=O)N2CCN(C(=O)c3ccco3)CC2)o1 (configuration not stated)	-10	-17%	2%	4%	14%	2%
COc1ccc(NC(=O)CN(C)C(=O)c2cccc(S(=O)(=O)N3CCN(c4ccc(F)cc4)CC3)c2)cc1	?	13µM*	?	-12%	-1%	?
Cc1ccc2c(c1)[nH]c1c(N3CCN(Cc4ccccc4)CC3)ncnc12	-98*	5.8µM*	4.6µM*	?	?	-22%
Cc1[nH]c2ccccc2c1C(=O)C(=O)NC1CC(=O)N(c2cccc(F)c2)C1 (configuration not stated)	/	-1%	?	/	/	/
CCOc1cc(C(=O)Nc2cc3c(cc2N2CCCC2)n(C)c(=O)n3C)cc(OCC)c1OCC	0	-7%	12%	0%	-3%	-1%
COc1cc(Cl)c(CNC[C@H]2O[C@@H](n3cnc(C(N)=O)n3)[C@H](O)[C@@H]2O)c(Cl)c1O	0	6%	5%	5%	4%	10%
CC(C)c1ccc(NC(=O)CN2C(=O)NC(Cc3c[nH]c4ccccc34)C2=O)cc1 (configuration not stated)	-59*	?	16µM*	?	?	?
Cc1csc2nc(-c3cccc(NS(C)(=O)=O)c3)cn12	/	1%	-6%	/	/	/
COc1ccc(CCNC(=O)CCc2c(C)nc3nc(C)nn3c2C)cc1OC	/	7%	17%	/	/	/
C/C(=N\NC(=O)c1ccncc1)c1cccc(NC(=O)c2ccc(C(C)(C)C)cc2)c1	?	16µM*	16µM*	?	?	-17%
O=[N+]([O-])c1ccc(SNc2ccccc2)c([N+](=O)[O-])c1	-8	?	?	-12%	-11%	0%
COc1ccc(CCNC(=O)c2cc(S(=O)(=O)N(C)c3ccccc3)ccc2Cl)cc1	-4	18µM*	7.3µM*	0%	0%	-4%
CCOC(=O)C1CCCN(C(=O)C2CCN(S(=O)(=O)c3c(C)noc3/C=C/c3ccc(C)cc3)CC2)C1 (configuration not stated)	/	18µM*	?	/	/	/
SMILES	IL1B secr inh	TDP1 cell CPT	TDP1 cell noCPT	HT1080 IDH1KD tx	HT1080-NT tox	uPA generation
Cc1c(C(=O)N(C)Cc2cccc3ncccc23)cnn1-c1nccc(-c2ccccc2F)n1	/	-3%	-28%	/	/	/
CN1/C(=C\C(=O)C[n+]2ccc3ccccc3c2)C(C)(C)c2ccccc21	-53*	0.65µM*	0.29µM*	?	?	-3%
CC1(C)Cc2c(sc3ncnc(NNC(=S)NCc4ccccc4)c23)CO1	85	?	23µM*	1.8µM*	?	?
CCOC(=O)C1(S(=O)(=O)c2ccc(Cl)cc2)CCN(Cc2ccc(Cl)cc2)CC1	-29	16µM*	18µM*	-29%	-28%	/
COc1ccc(S(=O)(=O)N2CCC[C@H]2C(=O)N2CCC[C@H]2C(=O)NCc2ccncc2)cc1C	-57*	-35%	-34%	4%	1%	/
O=C(N/C(=C\c1cccc(Br)c1)C(=O)N1CCCCC1)c1ccco1	-3	-25%	-21%	-12%	-23%	1%
Cc1ccc(-c2csc(N3CCC(NS(=O)(=O)c4ccc5c(c4)OCCO5)CC3)n2)cc1	-27	?	15µM*	-29%	-20%	-7%
CC(=O)Nc1ccccc1-c1nc(CNC(=O)c2ccc(F)c(F)c2)c(C)o1	/	-6%	-11%	/	/	/
CCc1ccccc1NC(=O)Cn1ccn(-c2cc(C)cc(C)c2)c(=O)c1=O	/	-21%	-15%	/	/	/
COc1ccc(-c2noc(CN3CCCC(OCc4ccccn4)C3)n2)cc1 (configuration not stated)	0	16µM*	?	-2%	2%	8%
CCN(CC)S(=O)(=O)c1ccc2[nH]cc(C(=O)NCCN3CCCCCC3)c(=O)c2c1	0	-11%	-19%	7%	0%	8%
O=c1[nH]cnc(O)c1C(c1ccc([N+](=O)[O-])cc1)c1c(O)nc[nH]c1=O	-12	-13%	-3%	-2%	-5%	-4%
